Hits are enriched below; roughly 2.8% of the tested compounds scored in any of these assays.
WRN helicase inh-1 – qHTS for Inhibitors of WRN Helicase | 360,000 compounds, 0.46% hits | Bifunctional 3'-5' exonuclease/ATP-dependent helicase WRN (Homo sapiens), Q14191 | WRN helicase unwinding, fluorescent forked duplex, kinetic | Potency, µM (top dose mostly 114 µM), inactives show at the highest dose activity change, negative = inhibition, hits mostly inhibitors; note: potency is the fitted concentration of half-maximal effect; % is set by controls: 0 for no effect and ±100 for the full control effect; nearly all actives have a fitted effect of over 55% in size
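Screening of the MLSMR collection measured strand separation of a quenched forked DNA duplex (100 nM) by 20 nM WRN with 2 mM ATP, all final. Compounds were preincubated with enzyme 15 min at room temperature.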
Pol kappa inh-1 – qHTS for Inhibitors of Polymerase Kappa | DNA polymerase kappa (Homo sapiens), Q9UBT6 | AID 588579, 2011 | Potency, µM (series often up to 107 µM), for inactives: at the top dose activity, negative = inhibition, usual class: inhibitors | 400,000 compounds, 0.53% hits | purified Pol kappa, fluorescent DNA synthesis assay, 10 min; note: potency is the fitted concentration of half-maximal effect; % is set by controls: 0 for no effect and ±100 for the full control effect
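Activity was followed as the change in fluorescence between reads at 0 and 10 min after starting the reaction with 50 nM substrate. Beforehand, 10 nM polymerase had been preincubated with compound for 15 min at room temperature.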
PI5P4Ka inh – qHTS for Inhibitors of phosphatidylinositol 5-phosphate 4-kinase (PI5P4K); PI5P4Kalpha enzyme, ADP-Glo luminescence, 60 min; active compounds read low; max response, %; 330,000 compounds, 1.2% hits; AID 652105, 2013; active = max response of -50% or lower; inconclusive = between -30% and -50%; inactive = -30% or higher; note: value at the top dose of about 77 µM; % is set by controls: 0 for no effect and ±100 for the full control effect
Target sequence (P48426 whole entry, looked up): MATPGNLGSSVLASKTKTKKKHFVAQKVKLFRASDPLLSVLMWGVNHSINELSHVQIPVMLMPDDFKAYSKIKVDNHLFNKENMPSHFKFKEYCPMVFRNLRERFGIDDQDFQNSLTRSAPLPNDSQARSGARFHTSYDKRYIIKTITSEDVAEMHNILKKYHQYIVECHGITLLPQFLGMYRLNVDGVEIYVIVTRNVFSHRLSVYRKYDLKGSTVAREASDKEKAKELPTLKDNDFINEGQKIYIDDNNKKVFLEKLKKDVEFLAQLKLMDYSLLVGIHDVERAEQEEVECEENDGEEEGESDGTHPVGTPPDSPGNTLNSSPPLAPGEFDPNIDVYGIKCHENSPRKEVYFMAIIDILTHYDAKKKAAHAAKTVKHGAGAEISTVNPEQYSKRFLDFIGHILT
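Reactions run in 0.038 M HEPES pH 7.4, 0.28 mM EGTA, 0.1% CHAPS and 5% DMSO, with PI5P4Kalpha, substrate, compound and 5 microM ATP final, one hour at room temperature. Readout is ADP-Glo luminescence.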
POLB inh – qHTS Assay for Inhibitors of DNA Polymerase Beta | Pol beta primer extension/strand displacement, fluorescence kinetic | 340,000 compounds, 1.3% hits | Potency, µM (doses to about 114 µM), inactives show at the highest dose activity change, negative = inhibition, actives largely listed as inhibitors | P06746; note: potency is the fitted concentration of half-maximal effect; % is set by controls: 0 for no effect and ±100 for the full control effect
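Preincubation: enzyme (10 nM) with compound, 15 min, RT. Reaction: substrate added to 50 nM final. Reads: 0 and 10 min. Analysis: normalized, Hill fit.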
Pol eta inh-1 – qHTS for Inhibitors of Polymerase Eta; 390,000 compounds, 1.2% hits; Potency, µM (titrated, usually from 114 µM), for the others: top-dose activity change, negative = inhibition, hits mostly inhibitors; recombinant Pol eta, fluorescent DNA replication assay; DNA polymerase eta (Homo sapiens), Q9Y253; note: potency is the fitted concentration of half-maximal effect; % is set by controls: 0 for no effect and ±100 for the full control effect
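Fluorescent replication assay: 50 nM final substrate added after a 15 min room-temperature compound preincubation with 10 nM enzyme. Signal taken at 0 min and again at 10 min.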
Pol iota inh – qHTS for Inhibitors of Polymerase Iota; Pol iota fluorescent replication assay, 10 min; Potency, µM (titrated, usually from 115 µM), inactives show top-dose activity, negative = inhibition, actives largely listed as inhibitors; 390,000 compounds, 1% hits; AID 588590, 2011; DNA polymerase iota (Homo sapiens), Q9UNA4; note: potency is the fitted concentration of half-maximal effect
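Pol iota at 10 nM preincubated 15 min with compounds at room temperature; reaction started with fluorescent substrate, 50 nM final. Fluorescence read kinetically at 0 and 10 min; buffer-only wells as negative control.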
Pol iota confirm – qHTS for Inhibitors of Polymerase Iota: Confirmatory Assay for Cherry-picked Compounds; Pol iota primer extension, TAMRA/BHQ fluorescence; shares compounds with Pol kappa inh-1; 1,500 compounds, 77% hits; Potency, µM, usual class: inhibitors; note: potency is the fitted concentration of half-maximal effect
Pol kappa inh-2 – qHTS for Inhibitors of Polymerase Kappa: Confirmatory Assay for Cherry-picked Compounds; shares compounds with Pol eta inh-1; purified Pol-kappa, fluorescent strand-displacement substrate; Potency, µM, usual class: inhibitors; 920 compounds, 76% hits; AID 720501, 2013; note: potency is the fitted concentration of half-maximal effect
Pol eta inh-2 – qHTS for Inhibitors of Polymerase Eta: Confirmatory Assay for Cherry-picked Compounds | 2,600 compounds, 64% hits | Pol eta primer extension, TAMRA/BHQ fluorescence, 10 min | AID 720502, 2013 | Potency, µM, most hits filed as inhibitors | shares compounds with Pol eta inh-1; note: potency is the fitted concentration of half-maximal effect
WRN helicase inh-2 – qHTS for Inhibitors of WRN Helicase: Confirmatory Assay for Cherry-picked Compounds | shares compounds with WRN helicase inh-1 | WRN helicase DNA unwinding, fluorescence kinetic | Potency, µM (highest dose often 57.1 µM), inactives show at the highest dose activity, negative = inhibition, usual class: inhibitors | 610 compounds, 63% hits | AID 720497, 2013; note: potency is the fitted concentration of half-maximal effect; nearly all actives have a fitted effect of over 65% in size
TO displacement – qHTS for Inhibitors of WRN Helicase: Thiazole Orange DNA Binding Counterscreen; shares compounds with WRN helicase inh-1; thiazole orange DNA binding displacement, fluorescence; Potency, µM (doses to about 57.1 µM), inactives show top-dose activity change, negative = inhibition, actives largely listed as inhibitors; 610 compounds, 10% hits;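 note: drop in dye fluorescence marks compound binding to DNA; potency is the fitted concentration of half-maximal effect; % is set by controls: 0 for no effect and ±100 for the full control effect; nearly all actives have a fitted effect of over 60% in size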
BLM counter – qHTS for Inhibitors of WRN Helicase: BLM Helicase Counterscreen for WRN Inhibitors. Potency, µM (series often up to 57.1 µM), for the others: at the top dose activity change, negative = inhibition, actives largely listed as inhibitors. AID 720503, 2013. Recombinant BLM helicase DNA unwinding, red fluorescence. 610 compounds, 60% hits. shares compounds with WRN helicase inh-1; note: potency is the fitted concentration of half-maximal effect; nearly all actives have a fitted effect of over 60% in size
* = called active by the depositor; [ ] = remark or other dose. Unless noted, calls come from the whole dose curve; as a rule, active = well fitted curve in the direction sought with a large enough effect; inconclusive = small, poorly fitted or top-dose-only effect, or another doubt; inactive = no such curve, though single readings can be large; an effect the other way counts as inactive or inconclusive.

Results for CN(C)c1ccc2nc3c(=O)[nH]c(=O)nc-3n(CC(O)C(O)C(O)CO)c2c1 (stereo not drawn) ?
WRN helicase inh-1: 2.99µM*; Pol kappa inh-1: inconclusive; PI5P4Ka inh: -29.2; POLB inh: 25.1µM*; Pol eta inh-1: inconclusive; Pol iota inh: 28.2µM*; Pol iota confirm: 23.8*; Pol kappa inh-2: inconclusive; Pol eta inh-2: 37.9*; WRN helicase inh-2: 21.5µM*; TO displacement: 286.7%; BLM counter: 21.5µM*

How did CCCNC(=O)c1ccc2nc(-c3ccccc3)c(-c3ccccc3)nc2c1 do in these assays?
WRN helicase inh-1: -7.5%; Pol kappa inh-1: -3.6%; PI5P4Ka inh: 6.5; POLB inh: -16.4%; Pol eta inh-1: -12.5%; Pol iota inh: 4.8%

Results for O=C(Nc1ccc(-c2nc3ccc(NC(=O)c4cccs4)cc3[nH]2)cc1)c1cccs1 ?
WRN helicase inh-1: -22.9%[57.1 µM]; Pol kappa inh-1: inconclusive; PI5P4Ka inh: inconclusive; POLB inh: 10µM*; Pol eta inh-1: inconclusive; Pol iota inh: 20µM*; Pol iota confirm: 37.7*; Pol eta inh-2: 67.5*

What do the screens show for `COc1cccc(Nc2nc3ccccc3nc2NS(=O)(=O)c2cccs2)c1`?
WRN helicase inh-1: -34.1%; Pol kappa inh-1: -25.3%; PI5P4Ka inh: -1.6; POLB inh: 2.4%; Pol eta inh-1: 0.9%; Pol iota inh: inconclusive

How did NC1=NC(=O)/C(=C/c2ccc(-c3ccc(S(N)(=O)=O)cc3)o2)S1 do in these assays?
WRN helicase inh-1: 35.5µM*; Pol kappa inh-1: 79.4µM*; PI5P4Ka inh: -12.3; POLB inh: inconclusive; Pol eta inh-1: 22.4µM*; Pol iota inh: 44.7µM*; Pol iota confirm: 33.6*; Pol kappa inh-2: 21.2*; Pol eta inh-2: 53.6*; WRN helicase inh-2: 19.2µM*; TO displacement: 70.4%; BLM counter: 10.8µM*

Results for Cc1cccc(C(=O)n2nc(-c3cccnc3)nc2NCc2ccccc2)c1 ?
Pol kappa inh-1: -22.5%; POLB inh: -1.0%; Pol eta inh-1: -11.0%; Pol iota inh: 4.3%
